# Assay results reported in paper PMC4336329 (PLoS ONE, 2015).
# In all, about 310,000 compounds went through this assay and about 14,000 (4.5%) showed an effect of 50% or more. The effect is printed as a negative number. For the sample, strong results were picked, then their nearest neighbours and some compounds at random.
# Target: human ether-à-go-go-related gene (hERG) potassium channel (human, UniProt Q12809)
# Experiment: primary screen, population patch clamp on CHO cells stably expressing hERG; higher = less effect of the substance
# 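Note: peak tail current of the secondary pulse compared with the same well before compound.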
# Chain of human ether-à-go-go-related gene (hERG) potassium channel (Q12809 whole entry, looked up): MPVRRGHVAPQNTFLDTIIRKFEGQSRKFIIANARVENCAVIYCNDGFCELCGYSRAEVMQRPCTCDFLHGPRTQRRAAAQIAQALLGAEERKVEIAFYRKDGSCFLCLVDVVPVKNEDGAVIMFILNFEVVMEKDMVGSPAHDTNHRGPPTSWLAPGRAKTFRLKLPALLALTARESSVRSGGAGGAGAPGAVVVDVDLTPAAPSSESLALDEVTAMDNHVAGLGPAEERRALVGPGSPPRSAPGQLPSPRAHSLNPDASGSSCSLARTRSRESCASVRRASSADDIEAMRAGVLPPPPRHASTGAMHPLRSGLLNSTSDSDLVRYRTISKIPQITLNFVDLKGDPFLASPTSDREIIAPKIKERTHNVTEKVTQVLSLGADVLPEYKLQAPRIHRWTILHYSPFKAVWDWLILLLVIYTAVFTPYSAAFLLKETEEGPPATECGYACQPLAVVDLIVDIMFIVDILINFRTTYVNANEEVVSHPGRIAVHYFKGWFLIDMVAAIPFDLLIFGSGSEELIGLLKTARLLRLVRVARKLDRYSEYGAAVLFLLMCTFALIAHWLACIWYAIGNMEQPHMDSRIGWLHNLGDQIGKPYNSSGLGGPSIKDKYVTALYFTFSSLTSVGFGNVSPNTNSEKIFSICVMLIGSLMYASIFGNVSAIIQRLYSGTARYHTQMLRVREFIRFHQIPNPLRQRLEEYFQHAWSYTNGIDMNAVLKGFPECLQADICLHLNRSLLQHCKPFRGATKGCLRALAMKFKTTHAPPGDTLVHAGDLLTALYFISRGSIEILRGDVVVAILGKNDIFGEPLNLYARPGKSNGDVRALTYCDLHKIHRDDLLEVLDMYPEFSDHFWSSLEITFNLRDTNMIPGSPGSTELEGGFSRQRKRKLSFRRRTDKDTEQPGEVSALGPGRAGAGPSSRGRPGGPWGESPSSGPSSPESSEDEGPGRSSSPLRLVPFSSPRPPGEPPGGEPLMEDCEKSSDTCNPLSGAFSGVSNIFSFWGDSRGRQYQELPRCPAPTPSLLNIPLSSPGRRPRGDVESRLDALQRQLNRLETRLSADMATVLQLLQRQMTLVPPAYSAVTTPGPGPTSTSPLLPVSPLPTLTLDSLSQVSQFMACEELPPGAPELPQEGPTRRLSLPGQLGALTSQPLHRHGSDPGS
row,Structure (SMILES),"hERG current change (%, negative = inhibition) at 10uM [%]"
1,CC(=O)c1cc(NC(=O)c2ccccc2)c(=O)oc1/C=C/N(C)C,-12.1
2,COP(=O)(OC)C(Nc1ccccc1)c1ccccc1 (centres unmarked),11.4
3,O=C(Nc1ccccc1N1CCOCC1)c1ccc(Br)o1,1.26
4,COc1ccc(S(=O)(=O)N2CCC(C(=O)NCc3ccco3)CC2)cc1C,8.26
5,Cc1ccc(C(=O)N/C(=C\c2ccccc2)C(=O)NCCN2CCOCC2)cc1,-62.4
6,CN(C)C(=O)c1cc(C(=O)c2ccc(F)cc2F)c[nH]1,14.6
7,Cc1cccc(OCC(=O)Nc2cc(S(=O)(=O)N3CCCCC3)ccc2N2CCN(C)CC2)c1,-63
8,O=[N+]([O-])c1cc(C(F)(F)F)ccc1Oc1cccnc1[N+](=O)[O-],-7.06
9,COC(=O)c1cc(OC)c(OC)cc1NC(=O)Cc1cccs1,0.709
10,CC(C)C(NS(=O)(=O)c1ccc2c(c1)OCCO2)C(=O)NCCc1ccccn1 (centres unmarked),6.06
11,O=C(c1cc(COc2ccc(F)cc2Cl)on1)N1CC[C@@H]2CCCC[C@H]2C1,12.6
12,Cn1c(/C(C#N)=C/c2ccc(-c3ccc(S(N)(=O)=O)cc3)o2)nc2ccccc21,-38.1
13,CCCNC(=O)COc1coc(CN2CCN(C(=O)c3ccco3)CC2)cc1=O,3.56
14,CCOC(=O)c1[nH]cnc1C(=O)N[C@@H](C)c1ccccc1,-5.33
15,CSc1ccc(/C=C(/NC(=O)c2ccc(C)cc2)C(=O)Nc2cccc(F)c2)cc1,6.66
16,CCCCCCn1c(CN2CCN(C(=O)c3ccco3)CC2)nc2c1c(=O)n(C)c(=O)n2C,-65.8
17,CCCn1c(CCNC(=O)c2cccs2)nc2ccccc21,-36.1
18,O=C(NC(=S)N1CCN(c2ccc([N+](=O)[O-])cc2)CC1)c1ccc(F)cc1,-58.5
19,Cc1cc(Cl)ccc1OCC(=O)NC1CCCC1,-22.2
20,Cc1ccc(Cn2c(=N)c(C(=O)NCC3CCCO3)cc3c(=O)n4cccc(C)c4nc32)cc1 (centres unmarked),-81.5
21,CC(=O)NCCc1nc2cc(NC(=O)Nc3ccccc3)ccc2n1C,-53.8
22,O=C(NC1CCCCC1)C(c1ccncc1)N(Cc1ccccc1)C(=O)c1ccc(-c2ccccc2)[nH]1 (centres unmarked),4.6

row,Structure (SMILES),"hERG current change (%, negative = inhibition) at 10uM [%]"
1,COc1ccc(C(=O)C2CCCN(C(=O)Cc3c(C)noc3C)C2)cc1OC (centres unmarked),-3.81
2,O=c1[nH]c(/C=C/c2cccc3ccccc23)nc2ccccc12,36.4
3,OCC1CCCN(c2nc(CN3CCCCC3)nc3scc(-c4ccccc4)c23)C1 (centres unmarked),-63.7
4,O=C(Nc1ccc(CN2CCCCC2)cc1)c1ccc(Br)o1,-33
5,CCOc1ccc(Nc2nc(NCC3CCCO3)c3ccccc3n2)cc1.Cl (centres unmarked),-72.3
6,COC(=O)CN1C(c2ccccc2)=Nc2ccc(Cl)cc2C1c1ccccc1 (centres unmarked),-66.4
7,Cc1ccc(-c2nnc3n2N=C(c2ccccc2)CS3)cc1,3.15
8,Cc1ccc(-c2c[n+](CC(=O)N3c4ccccc4Sc4ccccc43)c3n2CCC3)cc1.[Cl-],-49.1
9,Cn1c(C(=O)NC2CCCCC2)cc2c(=O)n3ccccc3nc21,4.32
10,CCC(=O)N1CCN(c2nc(CC)nc3sc4c(c23)CCCC4)CC1,-71.7
11,Cc1ccc(C)c(CN2C(=O)CSc3ccc(C(=O)NCCN4CCOCC4)cc32)c1,14.6
12,Cc1ccccc1-c1nc2cc(N)ccc2o1,-15.6
13,CCCN(CCC)CCCNC(=O)c1cc2c(-c3ccc(OC)c(OC)c3)nn(C)c2s1,-6.94
14,CCOC(=O)c1c(NC(=O)Nc2ccc(F)cc2)sc2c1CCN(C)C2,-26
15,O=C(CSCc1ccc([N+](=O)[O-])cc1)NCCSCc1ccccc1,-70.1
16,CCO[C@H]1OC(C(=O)O)=C[C@@H](C(C)(C)C)[C@@H]1CCCO,7.12
17,CC(=O)Oc1ccc2oc(=O)c3c(c2c1)CCCN3C(=O)CN1CCN(c2ncccn2)CC1,-7.91
18,COc1ccc(C(=O)Nc2ccc(N3CCCCC3)cc2)cc1Br,-8.48
19,CCCCc1n(CC(=O)c2ccc(Cl)cc2)c2ccccc2[n+]1C.[Br-],8.02
20,CCN1CCN(Cc2oc(CO)cc(=O)c2O)CC1,-4.6
21,O=C(Cc1ccccc1)N1CCN(C2CCCCCC2)CC1.O=C(O)C(=O)O,-19.2
22,CCCn1c(C(CO)Nc2nc(C)cs2)nc2ccccc21 (centres unmarked),-5.83

row,Structure (SMILES),"hERG current change (%, negative = inhibition) at 10uM [%]"
1,Cc1ccccc1Nc1c(-c2ccc(N3CCOCC3)cc2)nc2cnccn12,-1.1
2,Cc1ccc(C(=O)NCCN2CCOCC2)c(Cl)c1,5.79
3,Cl.Fc1ccc(COc2ccc(Br)cc2CNCc2ccncc2)cc1,-74.7
4,COc1ccc(S(=O)(=O)N2CCN(c3ccccn3)CC2)cc1OC,-12
5,CCS(=O)(=O)c1nc(S(=O)(=O)c2ccc(C)cc2)c(NCCCn2ccnc2)s1,-26.5
6,O=S(=O)(Cc1noc(-c2ccc(Cl)cc2)n1)Cc1ccco1,-4.77
7,N#Cc1c(N)nc2c(c1-c1ccccc1)CCCC2,-1.63
8,Nc1nc2ccc([N+](=O)[O-])cc2[nH]1,20.6
9,CCOC(=O)c1c(NC(=S)Nc2ccc(Cl)cc2)sc2c1CCN(C)C2,-74.2
10,COc1ccc(N(CC(O)Cn2cnc3ccccc32)S(=O)(=O)c2ccc(C)cc2)cc1 (centres unmarked),-58
11,COc1cc(OC)cc(C(=O)NC(C(=O)Nc2ccc3c(c2)OCCO3)C(C)C)c1 (centres unmarked),-11
12,CC1c2c([nH]c3ccccc23)CCC1C(=O)O (centres unmarked),22.4
13,CCOC(=O)N1CCC(NC(=O)c2cc(-c3ccc(F)cc3)[nH]c2C)CC1,-0.721
14,Cn1c(C(=O)NCCN2CCc3ccccc3C2)cc2c(=O)n(C)c3ccccc3c21,-11.8
15,CCCCOc1ccc(C(C)(O)CCN2CCOCC2)cc1 (centres unmarked),-2.97
16,CCCC(C)NS(=O)(=O)c1ccccc1 (centres unmarked),-18.4
17,O=C(NCc1ccccc1)C(C(=O)c1ccc(F)cc1)n1ccccc1=O (centres unmarked),-0.0984
18,O=c1c2ccccc2ncn1Cc1ccco1,-19.8
19,Cc1cc(F)ccc1S(=O)(=O)N1CCCOC1CNC(=O)C(=O)NCc1cccnc1 (centres unmarked),7.92
20,Cc1cccc(-n2c(SCc3cc(=O)n4ccsc4n3)nc3ccccc3c2=O)c1,-5.76
21,CCOC(=O)Cc1cc(=O)n2[nH]cc(-c3cccc(Br)c3)c2n1,35.6
22,COc1ccc(-c2nc(C#N)c(N3CCC(C(N)=O)CC3)o2)cc1OC,-10.3

row,Structure (SMILES),"hERG current change (%, negative = inhibition) at 10uM [%]"
1,Cc1ccc(-c2c[n+](CC(=O)Nc3ccc(C)cc3C)c3n2CCC3)cc1.[Cl-],-30.8
2,CCn1cnc2cc(NCc3nc4ccccc4n3Cc3ccccc3)ccc21,-65.6
3,COc1ccc(C(=O)N/N=C/c2sc(=O)n(Cc3cccc(C(=O)O)c3)c2Cl)cc1,-1.9
4,O=C(NCc1ccc(Cl)cc1)C1CCN(S(=O)(=O)c2cccs2)CC1,-3.7
5,CN1CCN(C=NC2=NN(c3cccc(C(F)(F)F)c3)CC2)CC1,-23.9
6,COc1cc(CN2CCCC(CO)(Cc3ccccc3)C2)ccc1O (centres unmarked),-17.6
7,COc1ccc2[nH]c(=O)c(CN(CCO)S(=O)(=O)c3ccc(C)cc3)cc2c1,-9.52
8,O=C(CCSc1nc(-c2ccco2)cc(C(F)(F)F)n1)NCc1ccccn1,-22.5
9,Cc1ccccc1CSCCNC(=O)CCSc1ccccc1,2.74
10,Cc1ccc(NC(=O)CN(C)C(=O)c2cccc(S(=O)(=O)N3CCc4ccccc43)c2)cc1,-15.6
11,CCCNC(=S)Nc1ccc(Br)cc1,11.8
12,Cc1ccccc1CNC(=O)CN(c1cccc([N+](=O)[O-])c1)S(C)(=O)=O,6.08
13,O=C(Nc1cccc(F)c1)C1CCN(C(=O)c2ccc(Br)cc2)CC1,-65.1
14,COc1ccc(C2=Nn3c(nnc3-c3ccccn3)SC2)cc1OC,-34.3
15,CC(=O)n1cc([C@@H]2C=C(C(=O)N3CCN(Cc4ccc5c(c4)OCO5)CC3)O[C@H](OCc3ccc(CO)cc3)C2)c2ccccc21,-17.5
16,Cc1cc(C)nc(-n2cc(C(=O)c3cc(F)ccc3O)cn2)n1,9.85
17,O=C(NC1CCN(Cc2nnnn2CCc2ccccc2)CC1)c1ccccc1F,-3.18
18,COCCOC(=O)c1c(NC(=O)COC(=O)c2ccc(C)o2)sc(C(N)=O)c1C,-10.9
19,CC1(c2cccc(Br)c2)NC(=O)N(CC(=O)Nc2ccc3c(c2)OCO3)C1=O (centres unmarked),-12.5
20,C=CCOc1ccc(/C=N/NC(=O)C(=O)N2CCCCCC2)cc1OC,16.5
